The first assay deals with PUM1 PUF domain R1-YRR (Homo sapiens, UniProt Q14671 828-1176, S863Y;Q867R). In words: yeast three-hybrid, YBZ-1, SC-Leu-His + 0.5 mM 3-AT, 4 days. To be noted: tags: N-Gal4 AD-HA kept; label: inside an RPR1-promoter hybrid RNA with tandem MS2 sites; ssRNA. Put shortly:
(§1)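 The interaction score is the logarithmic change in variant frequency from input to selection. It uses log2, with a pseudocount of 1 for absent variants, and frequencies came from PCR-amplified, Illumina-sequenced repeat regions. The libraries were Pumilio-1 PUF domains randomized at the three base-contacting residues per repeat, co-expressed with matching RNA elements in strain YBZ-1 (LexA–MS2 coat fusion, HIS3 reporter). Plating lasted four days on SC-Leu (input) or SC-Leu-His + 0.5 mM 3-AT (selection).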
PUM1 PUF domain R1-YRR, sequence (Q14671 828-1176 S863Y/Q867R): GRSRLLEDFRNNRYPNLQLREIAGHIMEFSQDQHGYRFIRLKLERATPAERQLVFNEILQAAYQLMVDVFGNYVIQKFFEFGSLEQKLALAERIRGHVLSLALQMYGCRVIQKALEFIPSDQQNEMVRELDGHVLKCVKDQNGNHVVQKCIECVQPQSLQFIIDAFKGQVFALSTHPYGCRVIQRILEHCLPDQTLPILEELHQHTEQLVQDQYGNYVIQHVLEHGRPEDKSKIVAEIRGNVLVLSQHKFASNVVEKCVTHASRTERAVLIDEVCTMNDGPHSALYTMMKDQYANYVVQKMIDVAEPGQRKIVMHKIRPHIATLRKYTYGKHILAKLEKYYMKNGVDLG
“GGCUAGAACUAGUGGAUCCCCCGGCGCCCGGCGGCUCGAGCCCGGGUAAGUGUAAAUCGUCUGCAUGCCGCCGGGCGCCAUGCCUGCAGGUCGACUCUAGAAAACAUG”: the binding signal was 7.93 log2 enrichment (interaction score). Take “GGCUAGAACUAGUGGAUCCCCCGGCGCCCGGCGGCUCGAGCCCGGGUAAGUGUAAAUGGUCUGCAUGCCGCCGGGCGCCAUGCCUGCAGGUCGACUCUAGAAAACAUG”: the binding signal is 4.42 log2 enrichment (interaction score). On to “GGCUAGAACUAGUGGAUCCCCCGGCGCCCGGCGGCUCGAGCCCGGGUAAGUGUAAAUUGUCUGCAUGCCGCCGGGCGCCAUGCCUGCAGGUCGACUCUAGAAAACAUG”, for which the binding signal was 8.31 log2 enrichment (interaction score).

The target in the next assay is PUM1 PUF domain R3-CFG (Homo sapiens, UniProt Q14671 828-1176, R936F;Q939G). The assay is described as above. To be noted: tags: N-Gal4 AD-HA kept; label: inside an RPR1-promoter hybrid RNA with tandem MS2 sites; ssRNA. Put shortly: as §1
With “GGCUAGAACUAGUGGAUCCCCCGGCGCCCGGCGGCUCGAGCCCGGGUAAGUGUAAGUAGUCUGCAUGCCGCCGGGCGCCAUGCCUGCAGGUCGACUCUAGAAAACAUG”, the binding signal was 1.61 log2 enrichment (interaction score).

Consider “GGCUAGAACUAGUGGAUCCCCCGGCGCCCGGCGGCUCGAGCCCGGGUAAGUGUAAAUAGUCUGCAUGCCGCCGGGCGCCAUGCCUGCAGGUCGACUCUAGAAAACAUG”, for which the binding signal was 3.86 log2 enrichment (interaction score). On the same count and under the same terms, the value for “GGCUAGAACUAGUGGAUCCCCCGGCGCCCGGCGGCUCGAGCCCGGGUAAGUGUAAUUAGUCUGCAUGCCGCCGGGCGCCAUGCCUGCAGGUCGACUCUAGAAAACAUG” was 2.06 log2 enrichment (interaction score).

For the origin of these results see article PMC8384837, “Expanding the binding specificity for RNA recognition by a PUF domain”.
